The full ranking holds about 25,000 sequences; the median of “ln(normalized median fluorescence intensity)” is about 9.7, and the highest 2% start at about 11. Many of the other results were omitted from the sample, so the highest values are more common in it than they were.
Each sequence was assayed on PfAP2-HC AP2 domain (GST-tagged) (assay: gcPBM binding intensity (ln(normalized median fluorescence intensity)); higher = stronger DNA binding).
In short: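 Probes on an Agilent 4 × 180k array were primer-extended, double-stranded and 36 bp long, taken from intergenic genomic regions, with negative controls added. GST-tagged P. falciparum DNA-binding domains from E. coli, about 25 μg on average, were applied to the array for 1 h in 1× PBS containing 1% milk, 0.2 mg/ml BSA, 0.5% salmon testes DNA and 0.03% Triton X-100. Binding intensity, obtained after Alexa488 anti-GST antibody detection and a 488 nm scan, is the highest Masliner-normalised natural-log median intensity across replicate spots of either probe orientation.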

Row | Sequence | gcPBM binding intensity (ln)
1 | CGTGGGAGCGGACACACACACACACCCATATATATA [CACACA_site4340] | 10.4
2 | CAAAATATATATACCACACACACATACCTCTATTTG [CACACA_site1853] | 10.4
3 | AAAAAAAACATACATACACACACATAAATATATATA [CACACA_site8864] | 11.4
4 | AAAAAAAAAAAAAACACACACACACGCAAATACATA [CACACA_site6474] | 11.4
5 | AAAGATAAAAAAAGTACACACACACCGATATATATA [CACACA_site9006] | 10.6
6 | ATAAATATGGAGCACACACACATAAACATACCTATA [CACACA_site6336] | 10.8
7 | TATATACATATATACACACACATATATATATATATA [CACACA_site2805] | 10.1
8 | TTATACTGTATAGTCGCACACAAAAATATAAAATAT [CACACA_site3869] | 9.98
9 | AAAAAATTAATAAAAACACACAAAAAAAATAAACAA [CACACA_site1907] | 9.95
10 | TATATTAATAGACACACACACATATTTATATTTATA [CACACA_site6859] | 11.1
11 | AATACATATAAAAGTACACACACACCCATATATATA [CACACA_site8220] | 10.5
12 | ACAAATAAATAAAAAACACACACAAATAAATAAATA [CACACA_site8708] | 10.6
13 | AAAAAAAAAAAAAAAAAAAAATATATATATATATAT [GTGCAC_negctrl_site426] | 9.47
14 | TTCAAAAATATATAATGTACACAAATATAAAAGAAT [XGTACX_site1944] | 9.81
15 | TAAATTATAAATTGCACACATATTTTTATATTTATA [CACACA_site2976] | 9.77
16 | TTATGCAATTTGTATTGTACATTCATGATATTAATA [XGTACX_site5070] | 9.53
17 | TAAATATATGCATATACACACAACAAAAAAATATAT [CACACA_site2341] | 10.1
18 | TAAAAAAAAAAAAATACACACACACCGATATATATA [CACACA_site8498] | 10.7
19 | AATTTGTTGAAACACACACACACATACATATATATA [CACACA_site2287] | 11.3
20 | AAAATATAATATAATGCACACATAAAAAAAAAAAAA [CACACA_site7989] | 9.84
21 | CATTTGCCCAGGCACACACACATAAAAAGAAAAATA [CACACA_site356] | 10.2
22 | ATAAATAAAGGACACACACACACACTAATAAAAAAA [CACACA_site8840] | 11.4
23 | AATCGTGTTCTGAATACACACTAATACAAATTTGTA [CACACA_site6058] | 9.75

Row | Sequence | gcPBM binding intensity (ln)
24 | ATATAAAATAGACACGCACACAAAAAAAAAAAAAAA [CACACA_site3522] | 10.4
25 | TATTAATACGGACACACACACACACTAGATAAAATA [CACACA_site4295] | 10.8
26 | AAACTTGTAAGAAACACACACACACGCATATAAATA [CACACA_site6518] | 10.7
27 | AAAAAAAAAAAACACACACACACACCCATACATACA [CACACA_site707] | 11.4
28 | CCCACTAAAAAACACACACACACACCCATATATATA [CACACA_site6140] | 11
29 | TATAGATGTATGTACATACACACATATATAAATAAA [CACACA_site1789] | 10
30 | AAAGGATATGGACACACACACACATATATATATATA [CACACA_site8686] | 10.6
31 | AACACCCATGGACACACACACATATATATATATATA [CACACA_site5809] | 10.4
32 | TACATAAATTAAAACACACACACACCCAAAAAAAAA [CACACA_site2261] | 10.5
33 | AACACGCGCAGACACACACACACACGCACATATATA [CACACA_site7104] | 10.9
34 | ACATACATACCCCCACGTACGTACCGAAACACCACC [XGTACX_site1982] | 9.84
35 | ACCTATTTCAAACACACACACACACTAACAAACATA [CACACA_site8233] | 10.8
36 | ACATCAAGCAGACACACACACACACCCACCCACCCA [CACACA_site8012] | 11.5
37 | GTATCTCATTATTCGTGTACTAAACACATAAAAATA [XGTACX_site2262] | 9.58
38 | AATATAAAAATGTTTACACACACACCGAAATATATT [CACACA_site8800] | 11.2
39 | TGGGAATAAAAACACACACACACACCGATATATATA [CACACA_site5875] | 11.3
40 | ATATATAGGTTCCCTTTTCTTTTTTTTTTTTTTTTT [CACACA_negctrl_site1159] | 9.39
41 | AAAAAAAAAAAATACACACACATAAAAAAAAAAATA [CACACA_site1858] | 10.9
42 | ATATGTCACTTGTATACACACATATAGATTTCAATC [CACACA_site7519] | 9.94
43 | TTTTGTTTATGTGTGCATTATATTATATTTTTTATT [TGCATGCA_negctrl_site146] | 10.1
44 | TATTGTTGTTCATGTACACACTATAATAAAAGCAAT [CACACA_site6148] | 9.62
45 | TATAATATTAATGACTGTACTCATACGTATATTTAT [XGTACX_site5493] | 9.76
